The full data set covers some 21,000 targets. This sample favours those with the largest changes.
Compound: Cc1cc(ccc1-c1ccccc1)C(=O)N1CCCN(CC1)C(=O)CCl [compound 10]
Assay: probe-labelled cysteine peptide fold change vs DMSO (competition) (log2 fold change); higher = less target engagement (more negative = stronger competition)
Settings: THP-1, incubation time: 4 h
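Note: competitive profiling in live THP-1 cells: cysteine peptides tagged with an iodoacetamide desthiobiotin (IA-DTB) probe, intensity after compound treatment relative to DMSO-treated cells.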

UniProt Q9UK59, sequence (Q9UK59 whole entry, looked up): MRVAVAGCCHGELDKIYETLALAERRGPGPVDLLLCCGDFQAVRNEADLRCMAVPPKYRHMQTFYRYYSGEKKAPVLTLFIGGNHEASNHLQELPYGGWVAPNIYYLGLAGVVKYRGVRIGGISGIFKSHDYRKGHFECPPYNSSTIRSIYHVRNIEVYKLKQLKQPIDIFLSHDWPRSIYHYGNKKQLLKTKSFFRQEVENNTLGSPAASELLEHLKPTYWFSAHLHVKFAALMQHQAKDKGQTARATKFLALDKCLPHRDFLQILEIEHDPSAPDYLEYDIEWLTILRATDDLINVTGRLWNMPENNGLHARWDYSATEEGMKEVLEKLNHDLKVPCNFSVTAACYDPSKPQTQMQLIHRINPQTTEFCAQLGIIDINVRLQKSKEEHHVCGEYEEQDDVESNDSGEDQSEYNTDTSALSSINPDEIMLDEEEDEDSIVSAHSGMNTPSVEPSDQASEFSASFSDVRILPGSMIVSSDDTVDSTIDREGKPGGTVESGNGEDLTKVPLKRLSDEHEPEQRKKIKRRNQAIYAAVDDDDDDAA
UniProt O14579, sequence (O14579 whole entry, looked up): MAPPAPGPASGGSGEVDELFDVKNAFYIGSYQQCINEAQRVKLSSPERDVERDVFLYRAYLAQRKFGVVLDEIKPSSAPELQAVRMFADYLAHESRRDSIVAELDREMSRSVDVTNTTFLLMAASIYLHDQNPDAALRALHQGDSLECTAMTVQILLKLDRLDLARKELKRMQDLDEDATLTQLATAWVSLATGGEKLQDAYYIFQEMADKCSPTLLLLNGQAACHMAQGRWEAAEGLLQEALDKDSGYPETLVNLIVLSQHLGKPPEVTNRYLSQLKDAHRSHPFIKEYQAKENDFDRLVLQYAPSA
UniProt Q8TDJ6, sequence (Q8TDJ6 whole entry, looked up): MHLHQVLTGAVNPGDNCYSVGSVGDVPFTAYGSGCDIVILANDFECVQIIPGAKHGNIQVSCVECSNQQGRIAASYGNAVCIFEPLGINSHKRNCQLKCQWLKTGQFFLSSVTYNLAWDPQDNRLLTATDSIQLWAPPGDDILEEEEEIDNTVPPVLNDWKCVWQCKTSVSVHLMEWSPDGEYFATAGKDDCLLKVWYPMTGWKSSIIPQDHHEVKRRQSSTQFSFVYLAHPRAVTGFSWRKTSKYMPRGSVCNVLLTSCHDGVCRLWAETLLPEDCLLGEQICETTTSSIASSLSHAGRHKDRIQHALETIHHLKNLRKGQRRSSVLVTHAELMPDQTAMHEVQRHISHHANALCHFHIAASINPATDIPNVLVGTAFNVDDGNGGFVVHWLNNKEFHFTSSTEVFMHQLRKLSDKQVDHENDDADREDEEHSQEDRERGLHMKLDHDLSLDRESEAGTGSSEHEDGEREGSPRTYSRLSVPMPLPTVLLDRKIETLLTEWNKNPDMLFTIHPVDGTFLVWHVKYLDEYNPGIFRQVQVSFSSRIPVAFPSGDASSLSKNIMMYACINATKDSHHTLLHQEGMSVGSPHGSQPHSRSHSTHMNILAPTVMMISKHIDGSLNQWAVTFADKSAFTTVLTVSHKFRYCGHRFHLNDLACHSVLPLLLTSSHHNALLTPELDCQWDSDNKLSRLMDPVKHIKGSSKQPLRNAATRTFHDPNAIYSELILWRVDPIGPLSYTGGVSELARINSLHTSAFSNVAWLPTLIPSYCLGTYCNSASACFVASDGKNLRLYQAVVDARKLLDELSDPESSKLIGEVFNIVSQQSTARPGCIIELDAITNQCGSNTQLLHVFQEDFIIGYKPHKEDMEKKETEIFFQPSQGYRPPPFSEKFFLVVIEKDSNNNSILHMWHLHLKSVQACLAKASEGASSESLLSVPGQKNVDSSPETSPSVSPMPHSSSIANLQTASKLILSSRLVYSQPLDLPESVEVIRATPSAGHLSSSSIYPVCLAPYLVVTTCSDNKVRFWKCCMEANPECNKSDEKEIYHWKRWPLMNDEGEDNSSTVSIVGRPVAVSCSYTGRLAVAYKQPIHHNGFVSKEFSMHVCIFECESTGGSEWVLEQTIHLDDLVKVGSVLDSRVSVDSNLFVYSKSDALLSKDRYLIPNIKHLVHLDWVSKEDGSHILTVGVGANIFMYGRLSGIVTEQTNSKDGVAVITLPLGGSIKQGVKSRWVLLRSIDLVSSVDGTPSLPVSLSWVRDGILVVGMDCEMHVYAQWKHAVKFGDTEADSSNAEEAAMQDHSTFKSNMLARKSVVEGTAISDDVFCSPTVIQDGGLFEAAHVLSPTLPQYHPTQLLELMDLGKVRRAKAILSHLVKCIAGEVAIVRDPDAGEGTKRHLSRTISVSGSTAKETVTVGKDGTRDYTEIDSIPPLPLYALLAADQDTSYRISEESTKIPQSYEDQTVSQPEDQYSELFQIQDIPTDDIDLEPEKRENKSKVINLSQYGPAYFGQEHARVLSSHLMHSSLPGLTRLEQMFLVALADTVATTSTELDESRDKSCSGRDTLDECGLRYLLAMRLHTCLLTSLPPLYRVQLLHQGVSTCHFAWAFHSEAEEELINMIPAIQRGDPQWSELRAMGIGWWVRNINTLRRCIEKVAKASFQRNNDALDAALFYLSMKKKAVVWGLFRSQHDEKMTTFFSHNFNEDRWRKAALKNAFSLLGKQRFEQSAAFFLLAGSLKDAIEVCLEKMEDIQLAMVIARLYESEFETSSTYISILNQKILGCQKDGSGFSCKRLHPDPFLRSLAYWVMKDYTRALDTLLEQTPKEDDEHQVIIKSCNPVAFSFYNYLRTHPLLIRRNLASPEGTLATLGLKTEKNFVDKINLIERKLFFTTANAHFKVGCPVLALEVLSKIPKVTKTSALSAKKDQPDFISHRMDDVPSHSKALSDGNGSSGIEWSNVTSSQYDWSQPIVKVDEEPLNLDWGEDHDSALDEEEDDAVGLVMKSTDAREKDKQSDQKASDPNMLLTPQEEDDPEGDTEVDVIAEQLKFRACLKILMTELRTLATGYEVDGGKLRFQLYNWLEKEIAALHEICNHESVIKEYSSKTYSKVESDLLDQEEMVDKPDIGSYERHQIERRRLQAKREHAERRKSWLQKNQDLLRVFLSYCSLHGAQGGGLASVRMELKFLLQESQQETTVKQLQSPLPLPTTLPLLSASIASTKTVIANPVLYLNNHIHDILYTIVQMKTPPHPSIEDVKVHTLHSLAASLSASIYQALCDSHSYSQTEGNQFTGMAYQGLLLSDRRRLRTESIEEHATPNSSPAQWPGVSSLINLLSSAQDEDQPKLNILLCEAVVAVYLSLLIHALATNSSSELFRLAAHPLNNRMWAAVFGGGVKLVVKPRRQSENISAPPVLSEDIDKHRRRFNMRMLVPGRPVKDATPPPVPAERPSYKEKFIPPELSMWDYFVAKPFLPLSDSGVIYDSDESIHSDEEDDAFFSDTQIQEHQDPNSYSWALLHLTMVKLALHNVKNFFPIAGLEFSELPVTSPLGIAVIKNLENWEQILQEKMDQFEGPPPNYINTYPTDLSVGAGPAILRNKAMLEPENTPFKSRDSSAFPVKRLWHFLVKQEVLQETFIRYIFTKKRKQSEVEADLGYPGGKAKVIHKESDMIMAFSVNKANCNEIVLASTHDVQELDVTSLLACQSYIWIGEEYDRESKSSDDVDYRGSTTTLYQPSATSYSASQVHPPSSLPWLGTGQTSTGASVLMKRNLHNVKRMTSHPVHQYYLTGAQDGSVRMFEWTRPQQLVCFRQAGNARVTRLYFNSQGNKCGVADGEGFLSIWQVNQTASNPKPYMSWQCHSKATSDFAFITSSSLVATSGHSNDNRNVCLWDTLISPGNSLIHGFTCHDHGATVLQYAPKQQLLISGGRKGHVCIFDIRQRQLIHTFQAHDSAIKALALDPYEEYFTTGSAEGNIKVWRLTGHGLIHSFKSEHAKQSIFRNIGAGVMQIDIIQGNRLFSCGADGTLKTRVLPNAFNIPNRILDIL
UniProt O60231, sequence (O60231 whole entry, looked up): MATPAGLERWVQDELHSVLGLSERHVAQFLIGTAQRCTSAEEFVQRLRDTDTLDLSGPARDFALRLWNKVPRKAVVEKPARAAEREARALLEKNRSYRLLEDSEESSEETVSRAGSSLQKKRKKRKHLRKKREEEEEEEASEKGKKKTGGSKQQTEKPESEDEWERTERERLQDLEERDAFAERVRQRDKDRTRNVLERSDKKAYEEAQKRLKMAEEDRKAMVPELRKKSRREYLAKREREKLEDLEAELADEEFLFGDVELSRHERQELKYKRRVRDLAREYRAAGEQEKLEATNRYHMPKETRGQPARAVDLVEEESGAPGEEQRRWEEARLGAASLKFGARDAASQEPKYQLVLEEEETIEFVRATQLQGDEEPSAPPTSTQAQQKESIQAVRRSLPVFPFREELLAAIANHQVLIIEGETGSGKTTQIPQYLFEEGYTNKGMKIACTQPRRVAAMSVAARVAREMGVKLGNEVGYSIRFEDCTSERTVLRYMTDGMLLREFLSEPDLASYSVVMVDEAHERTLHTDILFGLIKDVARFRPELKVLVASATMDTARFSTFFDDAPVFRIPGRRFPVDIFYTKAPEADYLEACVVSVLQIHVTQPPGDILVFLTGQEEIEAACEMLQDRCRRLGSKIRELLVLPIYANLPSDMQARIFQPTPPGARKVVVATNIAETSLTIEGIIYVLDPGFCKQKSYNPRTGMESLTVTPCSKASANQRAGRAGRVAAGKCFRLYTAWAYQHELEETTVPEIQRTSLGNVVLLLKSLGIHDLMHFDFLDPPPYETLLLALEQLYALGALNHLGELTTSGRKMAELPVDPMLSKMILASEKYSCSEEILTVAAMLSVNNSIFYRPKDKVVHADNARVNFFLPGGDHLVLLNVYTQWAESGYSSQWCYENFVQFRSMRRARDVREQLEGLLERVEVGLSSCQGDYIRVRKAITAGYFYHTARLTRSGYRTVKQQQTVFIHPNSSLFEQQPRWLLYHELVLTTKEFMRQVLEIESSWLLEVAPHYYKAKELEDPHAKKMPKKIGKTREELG
UniProt Q14061, sequence (Q14061 whole entry, looked up): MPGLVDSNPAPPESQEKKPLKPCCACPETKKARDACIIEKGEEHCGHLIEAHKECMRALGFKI

**Q.** Which “probe-labelled cysteine peptide fold change” value (10 µM) does the source give for CTSZ_Q9UBR2_164_DQECDK (UniProt Q9UBR2) here?
**A.** -0.0913

**Q.** What about the “probe-labelled cysteine peptide fold change” value (50 µM) of the same target?
**A.** -0.207

**Q.** With “CUL7_Q14999_952_CQQGGIDTR (UniProt Q14999)” as the target, how does the “probe-labelled cysteine peptide fold change” value (10 µM) read?
**A.** -0.417

**Q.** And the “probe-labelled cysteine peptide fold change” value (50 µM)?
**A.** -0.0198

**Q.** What does the source list for “COX17_Q14061_23+24_KPLKPCCACPETK (UniProt Q14061)”?
**A.** probe-labelled cysteine peptide fold change (10 µM): -0.321; probe-labelled cysteine peptide fold change (50 µM): -2.25

**Q.** Which results are given for “DDX24_Q9GZR7_570_IHCETDEK (UniProt Q9GZR7)”?
**A.** probe-labelled cysteine peptide fold change (10 µM): -0.15; probe-labelled cysteine peptide fold change (50 µM): 0.261

**Q.** Which results are given for “DIS3L2_Q8IYB7_196_LSVCVSEK (UniProt Q8IYB7)”?
**A.** probe-labelled cysteine peptide fold change (10 µM): -0.124; probe-labelled cysteine peptide fold change (50 µM): 0.0776

**Q.** Which results are given for “COPA_P53621_1169_NPTDAYQLNYDMHNPFDICAASYR (UniProt P53621)”?
**A.** probe-labelled cysteine peptide fold change (10 µM): 0.178; probe-labelled cysteine peptide fold change (50 µM): 0.397

**Q.** Which “probe-labelled cysteine peptide fold change” value (10 µM) does the source give for “CYB5R4_Q7L1T6_278_CQLISK (UniProt Q7L1T6)” here?
**A.** -0.0627

**Q.** What about the “probe-labelled cysteine peptide fold change” value (50 µM) of the same target?
**A.** -0.00326

**Q.** For “CORO1B_Q9BR76_25_NDQCYEDIR (UniProt Q9BR76)”, which “probe-labelled cysteine peptide fold change” value (10 µM) is on record?
**A.** -0.0464

**Q.** And the “probe-labelled cysteine peptide fold change” value (50 µM)?
**A.** -0.0083

**Q.** For “DDAH2_O95865_220_AMAVLTDHPYASLTLPDDAAADCLFLRPGLPGVPPFLLHR (UniProt O95865)”, which “probe-labelled cysteine peptide fold change” value (10 µM) is on record?
**A.** 0.061

**Q.** And the “probe-labelled cysteine peptide fold change” value (50 µM)?
**A.** 0.0115

**Q.** Which results are given for “CPPED1_Q9BRF8_88_FFVLCGDLIHAMPGKPWR (UniProt Q9BRF8)”?
**A.** probe-labelled cysteine peptide fold change (10 µM): -0.0653; probe-labelled cysteine peptide fold change (50 µM): -0.191

**Q.** With CTSZ_Q9UBR2_179_ECHAIR (UniProt Q9UBR2) as the target, how does the “probe-labelled cysteine peptide fold change” value (10 µM) read?
**A.** 0.892

**Q.** And the “probe-labelled cysteine peptide fold change” value (50 µM)?
**A.** 2.23

**Q.** Which results are given for “CRYZ_Q08257_45_VHACGVNPVETYIR (UniProt Q08257)”?
**A.** probe-labelled cysteine peptide fold change (10 µM): 0.0503; probe-labelled cysteine peptide fold change (50 µM): -0.01

**Q.** For “DENND4A_Q7Z401_35_PLEEEIHFNDACHK (UniProt Q7Z401)”, which “probe-labelled cysteine peptide fold change” value (10 µM) is on record?
**A.** -0.0984

**Q.** What about the “probe-labelled cysteine peptide fold change” value (50 µM) of the same target?
**A.** -0.131

**Q.** Which results are given for “DHX9_Q08211_777_VRPGFCFHLCSR (UniProt Q08211)”?
**A.** probe-labelled cysteine peptide fold change (10 µM): -0.231; probe-labelled cysteine peptide fold change (50 µM): -0.0284

**Q.** “CROT_Q9UKG9_584_SCPETDAEK (UniProt Q9UKG9)” was tested. Which “probe-labelled cysteine peptide fold change” value (10 µM) did it give?
**A.** -0.0249

**Q.** What about the “probe-labelled cysteine peptide fold change” value (50 µM) of the same target?
**A.** 0.181

**Q.** For “DDX39A_O00148_62_AIVDCGFEHPSEVQHECIPQAILGMDVLCQAK (UniProt O00148)”, which “probe-labelled cysteine peptide fold change” value (10 µM) is on record?
**A.** 0.144

**Q.** And the “probe-labelled cysteine peptide fold change” value (50 µM)?
**A.** 0.0705

**Q.** Which “probe-labelled cysteine peptide fold change” value (10 µM) does the source give for “DIAPH3_Q9NSV4_663_IRPHEMTENCFWIK (UniProt Q9NSV4)” here?
**A.** -0.0626

**Q.** What about the “probe-labelled cysteine peptide fold change” value (50 µM) of the same target?
**A.** -0.468

**Q.** What does the source list for “DENND4B_O75064_652_HAALEFFDSCVEK (UniProt O75064)”?
**A.** probe-labelled cysteine peptide fold change (10 µM): 0.0262; probe-labelled cysteine peptide fold change (50 µM): 0.235

**Q.** For “DBR1_Q9UK59_36_RGPGPVDLLLCCGDFQAVR (UniProt Q9UK59)”, which “probe-labelled cysteine peptide fold change” value (10 µM) is on record?
**A.** 0.0792

**Q.** What about the “probe-labelled cysteine peptide fold change” value (50 µM) of the same target?
**A.** -0.183

**Q.** How did the “probe-labelled cysteine peptide fold change” value (10 µM) turn out when “DDX55_Q8NHQ9_161_AEGLDLASCVR (UniProt Q8NHQ9)” was run?
**A.** 0.187

**Q.** What about the “probe-labelled cysteine peptide fold change” value (50 µM) of the same target?
**A.** 0.31

**Q.** How did the “probe-labelled cysteine peptide fold change” value (10 µM) turn out when “DDX52_Q9Y2R4_342_TGFRDQLASIFLACTSHK (UniProt Q9Y2R4)” was run?
**A.** 0.00973

**Q.** What about the “probe-labelled cysteine peptide fold change” value (50 µM) of the same target?
**A.** 0.189

**Q.** For “DDX10_Q13206_196_INNINILVCTPGR (UniProt Q13206)”, which “probe-labelled cysteine peptide fold change” value (10 µM) is on record?
**A.** 0.0926

**Q.** What about the “probe-labelled cysteine peptide fold change” value (50 µM) of the same target?
**A.** 0.195

**Q.** With “DNAJB1_P25685_179_VSLEEIYSGCTK (UniProt P25685)” as the target, how does the “probe-labelled cysteine peptide fold change” value (10 µM) read?
**A.** -0.0218

**Q.** What about the “probe-labelled cysteine peptide fold change” value (50 µM) of the same target?
**A.** 0.255

**Q.** What does the source list for “CTR9_Q6PD62_196_TNPGCPAEVR (UniProt Q6PD62)”?
**A.** probe-labelled cysteine peptide fold change (10 µM): -0.0165; probe-labelled cysteine peptide fold change (50 µM): -0.0939

**Q.** Which “probe-labelled cysteine peptide fold change” value (10 µM) does the source give for “DMXL2_Q8TDJ6_1897_VGCPVLALEVLSK (UniProt Q8TDJ6)” here?
**A.** 0.0214

**Q.** And the “probe-labelled cysteine peptide fold change” value (50 µM)?
**A.** -0.0631

**Q.** Which results are given for “DIAPH1_O60610_1227_KAGCAVTSLLASELTK (UniProt O60610)”?
**A.** probe-labelled cysteine peptide fold change (10 µM): -0.218; probe-labelled cysteine peptide fold change (50 µM): -1.27

**Q.** What does the source list for “DHX16_O60231_932_VEVGLSSCQGDYIR (UniProt O60231)”?
**A.** probe-labelled cysteine peptide fold change (10 µM): -0.184; probe-labelled cysteine peptide fold change (50 µM): 0.119

**Q.** “COPE_O14579_212_CSPTLLLLNGQAACHMAQGR (UniProt O14579)” was tested. Which “probe-labelled cysteine peptide fold change” value (10 µM) did it give?
**A.** 0.0619

**Q.** What about the “probe-labelled cysteine peptide fold change” value (50 µM) of the same target?
**A.** 0.054

**Q.** Which results are given for “DDX5_P17844_200_STCIYGGAPK (UniProt P17844)”?
**A.** probe-labelled cysteine peptide fold change (10 µM): -0.0442; probe-labelled cysteine peptide fold change (50 µM): -0.0153

**Q.** Which “probe-labelled cysteine peptide fold change” value (10 µM) does the source give for “COLGALT1_Q8NBJ5_369_ALQAQEIECR (UniProt Q8NBJ5)” here?
**A.** 0.0256

**Q.** And the “probe-labelled cysteine peptide fold change” value (50 µM)?
**A.** 0.125

**Q.** For “CSDE1_O75534_657_FQLCVLGQNAQTMAYNITPLR (UniProt O75534)”, which “probe-labelled cysteine peptide fold change” value (10 µM) is on record?
**A.** 0.223

**Q.** And the “probe-labelled cysteine peptide fold change” value (50 µM)?
**A.** 0.2

**Q.** What does the source list for “DCLRE1C_Q96SD1_34_AYFLSHCHK (UniProt Q96SD1)”?
**A.** probe-labelled cysteine peptide fold change (10 µM): -0.0775; probe-labelled cysteine peptide fold change (50 µM): -0.167

**Q.** How did the “probe-labelled cysteine peptide fold change” value (10 µM) turn out when “DDHD2_O94830_470_ESEFCSSSNTR (UniProt O94830)” was run?
**A.** -0.28

**Q.** And the “probe-labelled cysteine peptide fold change” value (50 µM)?
**A.** -0.538

**Q.** “COG1_Q8WTW3_625_LCQSLGELCPHLK (UniProt Q8WTW3)” was tested. Which “probe-labelled cysteine peptide fold change” value (10 µM) did it give?
**A.** -0.144

**Q.** What about the “probe-labelled cysteine peptide fold change” value (50 µM) of the same target?
**A.** -0.347

**Q.** “CTNNB1_P35222_520_NLALCPANHAPLR (UniProt P35222)” was tested. Which “probe-labelled cysteine peptide fold change” value (10 µM) did it give?
**A.** -0.273

**Q.** And the “probe-labelled cysteine peptide fold change” value (50 µM)?
**A.** 1.23

**Q.** Which results are given for “CNNM4_Q6P4Q7_220_IVQNCGTEK<|>CNNM2_Q9H8M5_293_IVQNCGTEK (UniProt Q9H8M5+Q6P4Q7)”?
**A.** probe-labelled cysteine peptide fold change (10 µM): -0.2; probe-labelled cysteine peptide fold change (50 µM): -0.279

**Q.** “DCAF12L1_Q5VU92_150_LAQDQQGCGIHAIELNPSK (UniProt Q5VU92)” was tested. Which “probe-labelled cysteine peptide fold change” value (10 µM) did it give?
**A.** -0.214

**Q.** And the “probe-labelled cysteine peptide fold change” value (50 µM)?
**A.** -0.239

**Q.** How did the “probe-labelled cysteine peptide fold change” value (10 µM) turn out when “DHX9_Q08211_1099_LQISHEAAACITGLR (UniProt Q08211)” was run?
**A.** 0.136

**Q.** And the “probe-labelled cysteine peptide fold change” value (50 µM)?
**A.** 0.171

**Q.** Which “probe-labelled cysteine peptide fold change” value (10 µM) does the source give for COG1_Q8WTW3_318_LCSWFK (UniProt Q8WTW3) here?
**A.** -1.03

**Q.** And the “probe-labelled cysteine peptide fold change” value (50 µM)?
**A.** -2.3

**Q.** For “DECR1_Q16698_86_GMTTLLSSLGAQCVIASR (UniProt Q16698)”, which “probe-labelled cysteine peptide fold change” value (10 µM) is on record?
**A.** 0.251

**Q.** And the “probe-labelled cysteine peptide fold change” value (50 µM)?
**A.** 0.213

**Q.** With “CORO1A_P31146_332_GLEVNKCEIAR (UniProt P31146)” as the target, how does the “probe-labelled cysteine peptide fold change” value (10 µM) read?
**A.** -0.447

**Q.** What about the “probe-labelled cysteine peptide fold change” value (50 µM) of the same target?
**A.** -1.1

**Q.** Which results are given for “CTSG_P08311_207_AAFKGDSGGPLLCNNVAHGIVSYGK (UniProt P08311)”?
**A.** probe-labelled cysteine peptide fold change (10 µM): -0.329; probe-labelled cysteine peptide fold change (50 µM): -0.817
